Bioassay records from PubChem.
Mtb UGM inh: M. tuberculosis UGM enzyme inhibitors, primary screen, biochemical, fluorescence polarization, single point; UDP-galactopyranose mutase (Mycobacterium tuberculosis (strain ATCC 25618 / H37Rv)), …; purified UGM, fluorescence polarization probe displacement; inhibition, % at 10 µM; hit rate 0.06% among 320,000; AID 504406, 2011; in the data active = inhibition above about 10%, passing the limit was not always enough; inconclusive = no clear call, values can overlap the other calls
Target sequence (P9WIQ1 whole entry, looked up): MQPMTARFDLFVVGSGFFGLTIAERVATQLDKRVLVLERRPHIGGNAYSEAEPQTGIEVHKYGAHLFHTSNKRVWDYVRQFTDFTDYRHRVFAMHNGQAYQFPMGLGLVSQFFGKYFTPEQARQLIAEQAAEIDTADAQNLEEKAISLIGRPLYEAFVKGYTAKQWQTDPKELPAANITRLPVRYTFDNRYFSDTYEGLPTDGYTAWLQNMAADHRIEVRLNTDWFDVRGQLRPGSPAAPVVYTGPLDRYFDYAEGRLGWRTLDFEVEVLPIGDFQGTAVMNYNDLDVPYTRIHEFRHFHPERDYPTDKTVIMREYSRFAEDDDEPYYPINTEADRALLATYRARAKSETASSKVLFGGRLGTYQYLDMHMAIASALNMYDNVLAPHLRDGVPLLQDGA
Mtb bLac sens: beta-lactam sensitization of Mtb H37Rv, H37Rv | hit rate 0.27% among 330,000 | M. tuberculosis H37Rv growth with meropenem, percent inhibition | inhibition, % at 25 µM | AID 434955, 2010; call rule not given here;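 note: growth measured after seven days incubation then overnight dye step; 0% = bacteria only wells and 100% = bacteria with antibiotic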
Rv3671c protease: Rv3671c serine protease inhibitors, primary screen, biochemical, fluorescence polarization, M. tuberculosis H37Rv; hit rate 0.048% among 320,000; inhibition, % at 5.96 µM; P9WHR9; in the data active = inhibition above about 38%;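 note: extracellular domain of Rv3671c used as enzyme; 0% = enzyme with DMSO and 100% = no enzyme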
GDH-TPI inh: GDH-TPI coupling enzyme inhibitors, primary screen, artefact control for M. tuberculosis FBA inhibitor project, biochemical, absorbance, full deck; AID 588335, 2011; hit rate 1.2% among 360,000; inhibition, % at 4.8 µM; GDH-TPI coupled enzyme counterscreen, NADH absorbance; in the data active = inhibition above about 30%;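 note: 0% = DMSO wells and 100% = wells lacking the enzyme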
Mtb FBA inh: Mtb FBA enzyme inhibitors, primary screen, biochemical, fluorescence, strain H37Rv; AID 588726, 2011; inhibition, % at 1 µM; hit rate 2.3% among 360,000; purified M. tuberculosis FBA, fluorescence read-out; in the data active = inhibition above about 27%;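 note: 0% = vehicle and 100% = reference inhibitor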
SSB-PriA inh: inhibitors of Klebsiella pneumoniae PriA binding to SSB C-terminal tail, primary screen, biochemical, AlphaScreen; inhibition, % at 33 µM; AlphaScreen SSBct-PriA binding, biotinylated peptide; AID 1272365, 2023; PriA–SSB C-terminal tail interaction (Klebsiella pneumoniae); hit rate 0.6% among 430,000; in the data active = inhibition mostly above about 37%, no sharp cut-off; inactive = mostly below about 20%;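 note: plate controls were negative control peptide for no effect and reference peptide for full effect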
Starred values were filed as active, the others as inactive; ? = inconclusive; / = no result shown; + = active, no number. A selection: hits, their analogues and other compounds. The true share with any hit is near 3.2%.

SMILES | Mtb UGM inh | Mtb bLac sens | Rv3671c protease | GDH-TPI inh | Mtb FBA inh | SSB-PriA inh
CCc1nc(Nc2cccc(O)c2)c2oc3ccccc3c2n1 | 2.4 | 5.9 | / | 30.9* | 4.4 | 3.5
c1ccc2c(c1)ncc1cccn12 | 0.3 | -0.2 | 1.5 | 16.7 | + | -1.7
COc1ccccc1N1CCN(C(=O)/C=C/c2ccc3c(c2)OCO3)CC1 | -1.9 | 15.8 | -5.8 | 43.3* | 1.2 | -3.2
O=C(NC(=S)Nn1cnnc1)c1ccc(F)cc1Cl | -0.2 | -3.3 | -6.9 | -4.4 | -2.3 | -0.1
COc1ccccc1C1C(C(=O)c2cc3ccccc3o2)=C(O)C(=O)N1c1cc(C)on1 (stereo not given) | 0.6 | 77.6 | -14.6 | 31.3* | 7.1 | -15.2
Cc1cc(NCCc2ccccc2)c2ccccc2n1 | / | / | / | / | / | 7.0
Cc1cc(N(CCO)CCO)ccc1N=Nc1cc(F)ccc1F | -0.5 | 44.2 | 14.7 | 4.4 | -22.4 | 75.3*
CSCCC(C)(O)CNC(=O)c1cccn(C)c1=O (stereo not given) | / | / | / | / | / | -3.0
COc1cc(C(=O)Nc2cccc(-c3nc4ccccc4o3)c2C)cc(OC)c1OC | / | / | / | -13.4 | -4.5 | -6.6
Cc1cc(=O)n2c(-c3cccc(NS(=O)(=O)c4ccc5ccccc5c4)c3)csc2n1 | / | / | / | / | / | 18.0
CCN1C(=O)[C@@H]2C(C(=O)c3cnccn3)=NN[C@@H]2C1=O | 2.6 | -10.3 | -3.9 | 32.4* | -0.8 | -7.8
CC(=O)c1cccc(NC(=O)c2cc(-c3ccco3)nc3ccccc23)c1 | -0.4 | 2.4 | -14.3 | -5.2 | 14.5 | 3.6
COc1ccc(Nc2cc3n(c(=O)n2)CCc2cc(OC)c(OC)cc2-3)c(C)c1 | -0.7 | ? | 0.0 | 32.8* | 2.4 | 2.6
CCCc1cc(=O)oc2c(C)c(OCC(=O)NCCCn3ccnc3)ccc12 | -1.8 | 7.5 | 5.5 | 6.6 | 10.9 | -6.4
O=C(c1ccc(O)c(Br)c1)c1cc(Br)ccc1O | / | / | / | 34.9* | -5.1 | 1.7
Cc1nc(N)sc1C(=O)N/N=C/c1ccco1 | 1.2 | -7.1 | 0.3 | 37.9* | -0.8 | /
CSC[C@@](C)(O)CNC(=O)Cc1c(F)cccc1Cl | / | / | / | / | / | -5.0
COc1ccc(-c2nnc(CC(=O)NCc3ccc(F)cc3)o2)cc1 | / | / | / | / | / | -17.0
COc1ccc(CCNC(=O)c2cc(-c3ccco3)nc3ccccc23)cc1 | -1.4 | -18.3 | 0.5 | / | / | -7.0
COc1ccccc1Nc1nc(Nc2ccccc2)nc(N)c1[N+](=O)[O-] | / | / | / | / | / | 1.0
C=C(C)COc1ccc2c(C)c(CCC(=O)NC3CC3)c(=O)oc2c1 | 0.3 | 2.7 | -0.3 | 17.6 | + | -16.5
COC(=O)C1=C(SC)N(c2ccc(OC)cc2)C(c2ccccc2)CC1=O (stereo not given) | 2.6 | -5.3 | -0.9 | 33.3* | -0.3 | 4.1
Cc1cc2cc(CNC(=S)Nc3ccc(OC(F)(F)F)cc3)ccc2n1C | 0.1 | 2.1 | 2.2 | 3.8 | 1.4 | 62.2*
CCc1ccc(C=NNc2ncnc3nc[nH]c23)cc1 | / | / | / | / | / | 7.7
COC(=O)c1ccccc1C(=O)N1CCCC(Cc2nc(-c3ccsc3)no2)C1 (stereo not given) | / | / | / | / | / | 49.0
SMILES | Mtb UGM inh | Mtb bLac sens | Rv3671c protease | GDH-TPI inh | Mtb FBA inh | SSB-PriA inh
N=c1c(C(=O)NCC2CCCO2)cc2c(=O)n3ccccc3nc2n1Cc1ccc(F)cc1 (stereo not given) | 2.5 | 4.2 | -2.3 | 0.0 | + | -9.4
COC(=O)C1=CN(C2CC2)C=C(C(=O)OC)C1c1ccc(C(F)(F)F)cc1 | 4.2 | -3.5 | 3.8 | -1.3 | 25.0 | -12.0
CCOC(=O)c1cc2c(=O)n3ccccc3nc2n(Cc2ccco2)c1=NC(=O)c1ccc(OC)cc1 | 3.2 | 4.7 | 3.4 | 11.4 | 115.0* | 5.5
Cc1c(CCC(=O)NCCCN2CCCC2=O)c(=O)oc2c(C)c(O)ccc12 | 0.8 | -4.6 | -1.4 | 14.7 | + | -7.4
O=C1C2C3C=CC(C4CC34)C2C(=O)N1/N=C/c1ccc(-c2ccc(F)cc2[N+](=O)[O-])o1 (stereo not given) | -1.3 | 0.0 | 3.6 | 32.4* | -4.7 | /
CC1(C)CC(=O)C=C(NNC(=O)c2ccccc2O)C1 | 3.9 | -2.4 | -1.3 | 40.1* | -0.3 | 6.2
Cc1cc(C)c2sc(N(CCN(C)C)C(=O)c3cccs3)nc2c1 | / | / | / | / | / | 8.0
